Results reported in PubChem BioAssay AID1159580 (chemical genetic matrix, 2015).
The whole screen tested about 5,500 compounds, of which about 2,000 (36%) were called active. Inconclusive results (about 18%) are left out. Cut-off read from the data, not from the text of the source: active = normalized growth mostly below about 0.91 (no sharp cut-off); inconclusive = no clear call, values can overlap the other calls; inactive = mostly above about 0.92. The list shows a part of the results.

Experiment: chemical genetic growth profiling, strain panel (AID 1159580);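 note: tested at 20 µM; growth read once vehicle control cultures reached saturation at 30 °C; 1 = growth at the plate median or of vehicle wells; lower values mean less growth of the strain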
Conditions: S. cerevisiae deletion strains, growth OD
[1] = locus YAL040C, strain CLN3, stronger effect = lower value
[2] = locus YER002W, strain NOP16, stronger effect = lower value
[3] = locus YNL153C, strain GIM3, stronger effect = lower value
[4] = locus YNL175C, strain NOP13, stronger effect = lower value
[5] = locus YNL197C, strain WHI3, stronger effect = lower value
[6] = locus YNL224C, strain SQS1, stronger effect = lower value
[7] = locus YOR083W, strain WHI5 (second series), stronger effect = lower value
[8] = locus YCL061C, strain MRC1 (second series), stronger effect = lower value
[9] = locus YDR363W, strain ESC2, stronger effect = lower value
[10] = locus YGR078C, strain PAC10, stronger effect = lower value
[11] = locus YNL322C, strain KRE1, stronger effect = lower value
[12] = locus YPL055C, strain LGE1, stronger effect = lower value

Measured: normalized growth

CN(C)CCCC1(c2ccc(F)cc2)OCc2cc(C#N)ccc21 (configuration not stated)
inactive: locus YAL021C, strain ccr4, stronger effect = lower value 0.999 | locus YAL026C, strain drs2, stronger effect = lower value 0.995 | locus YAL030W, strain snc1, stronger effect = lower value 0.987 | [1] 0.984 | locus YBL061C, strain skt5, stronger effect = lower value 0.991 | locus YBR009C, strain hhf1, stronger effect = lower value 0.979 | locus YBR023C, strain chs3, stronger effect = lower value 0.987 | locus YBR171W, strain sec66, stronger effect = lower value 0.983 | locus YBR231C, strain swc5, stronger effect = lower value 0.981 | locus YBR279W, strain paf1, stronger effect = lower value 0.979 | locus YCL011C, strain gbp2, stronger effect = lower value 0.99 | locus YCL016C, strain dcc1, stronger effect = lower value 0.997 | locus YCL061C, strain MRC1, stronger effect = lower value 0.987 | locus YCL069W, strain vba3, stronger effect = lower value 0.992 | locus YCR088W, strain abp1, stronger effect = lower value 0.983 | locus YDL005C, strain med2, stronger effect = lower value 0.985 | locus YDL040C, strain nat1, stronger effect = lower value 0.985 | locus YDR001C, strain nth1, stronger effect = lower value 0.981 | locus YDR069C, strain doa4, stronger effect = lower value 0.983 | locus YDR137W, strain rgp1, stronger effect = lower value 0.991 | locus YDR159W, strain sac3, stronger effect = lower value 0.985 | locus YDR195W, strain ref2 0.946 | locus YDR297W, strain sur2, stronger effect = lower value 0.993 | locus YDR334W, strain swr1, stronger effect = lower value 0.983 | locus YDR335W, strain msn5, stronger effect = lower value 0.991 | locus YDR392W, strain spt3, stronger effect = lower value 0.894 | locus YEL003W, strain gim4, stronger effect = lower value 0.987 | locus YEL037C, strain rad23, stronger effect = lower value 1 | locus YEL061C, strain CIN8 (second series), stronger effect = lower value 0.986 | [2] 0.994 | locus YER015W, strain faa2, stronger effect = lower value 0.985 | locus YER016W, strain bim1, stronger effect = lower value 0.985 | locus YER111C, strain swi4, stronger effect = lower value 0.983 | locus YER155C, strain BEM2 (second series), stronger effect = lower value 0.944 | locus YFR010W, strain ubp6, stronger effect = lower value 0.976 | locus YGL167C, strain pmr1, stronger effect = lower value 0.99 | locus YGL173C, strain kem1, stronger effect = lower value 0.989 | locus YGL227W, strain vid30, stronger effect = lower value 0.989 | locus YGL240W, strain doc1, stronger effect = lower value 0.97 | locus YGL253W, strain hxk2, stronger effect = lower value 0.993 | locus YGR229C, strain SMI1, stronger effect = lower value 1.01 | locus YHR013C, strain ard1, stronger effect = lower value 0.975 | locus YHR027C, strain rpn1, stronger effect = lower value 0.985 | locus YHR030C, strain SLT2, stronger effect = lower value 1.02 | locus YHR079C, strain IRE1, stronger effect = lower value 1.03 | locus YHR142W, strain chs7, stronger effect = lower value 1 | locus YJL092W, strain hpr5, stronger effect = lower value 0.995 | locus YJL095W, strain BCK1 (second series), stronger effect = lower value 0.989 | locus YJL095W, strain BCK1, stronger effect = lower value 1.03 | locus YJL115W, strain asf1, stronger effect = lower value 0.985 | locus YJL129C, strain trk1, stronger effect = lower value 1 | locus YJL154C, strain vps35, stronger effect = lower value 0.989 | locus YJL164C, strain tpk1, stronger effect = lower value 0.987 | locus YJL166W, strain qcr8, stronger effect = lower value 1 | locus YJL187C, strain SWE1, stronger effect = lower value 0.987 | locus YJR066W, strain TOR1, stronger effect = lower value 0.998 | locus YKL160W, strain elf1, stronger effect = lower value 1 | locus YKR026C, strain gcn3, stronger effect = lower value 0.96 | locus YKR091W, strain srl3, stronger effect = lower value 0.991 | locus YLL001W, strain dnm1, stronger effect = lower value 0.994 | locus YLL026W, stronger effect = lower value 0.986 | locus YLL041C, strain sdh2, stronger effect = lower value 0.992 | locus YLR027C, strain aat2, stronger effect = lower value 0.98 | locus YLR113W, strain HOG1, stronger effect = lower value 1.01 | locus YLR221C, strain rsa3, stronger effect = lower value 1 | locus YLR258W, strain gsy2, stronger effect = lower value 0.98 | locus YLR262C, strain YPT6 (second series), stronger effect = lower value 1.05 | locus YLR320W, strain mms22, stronger effect = lower value 0.993 | locus YLR342W, strain FKS1, stronger effect = lower value 0.999 | locus YLR357W, strain rsc2, stronger effect = lower value 0.952 | locus YLR370C, strain arc18, stronger effect = lower value 0.989 | locus YLR384C, strain iki3, stronger effect = lower value 0.98 | locus YML120C, strain ndi1, stronger effect = lower value 0.978 | locus YMR058W, strain fet3, stronger effect = lower value 0.993 | locus YMR125W, strain sto1, stronger effect = lower value 0.951 | locus YMR129W, stronger effect = lower value 0.999 | locus YMR205C, strain PFK2, stronger effect = lower value 0.946 | locus YMR231W, strain pep5, stronger effect = lower value 0.984 | locus YMR263W, strain SAP30, stronger effect = lower value 0.962 | locus YNL071W, strain lat1, stronger effect = lower value 0.99 | [3] 0.997 | [4] 1 | locus YNL183C, strain NPR1, stronger effect = lower value 1 | [5] 1 | locus YNL209W, strain ssb2, stronger effect = lower value 0.992 | [6] 1.02 | locus YNL248C, strain rpa49, stronger effect = lower value 0.99 | locus YNL322C, strain KRE1 (second series), stronger effect = lower value 0.986 | locus YNR049C, strain mso1, stronger effect = lower value 0.982 | locus YOR001W, strain rrp6, stronger effect = lower value 0.987 | locus YOR070C, strain gyp1, stronger effect = lower value 0.985 | locus YOR080W, strain dia2, stronger effect = lower value 0.99 | [7] 1.01 | locus YOR083W, strain WHI5, stronger effect = lower value 0.999 | locus YOR106W, strain vam3, stronger effect = lower value 1.01 | locus YOR231W, strain MKK1, stronger effect = lower value 1.03 | locus YOR265W, strain rbl2, stronger effect = lower value 0.987 | locus YOR270C, strain vph1, stronger effect = lower value 0.996 | locus YOR290C, strain snf2, stronger effect = lower value 0.985 | locus YPL051W, strain arl3, stronger effect = lower value 0.997 | locus YPL078C, strain atp4, stronger effect = lower value 1 | locus YPL106C, strain sse1, stronger effect = lower value 0.959 | locus YPL240C, strain hsp82, stronger effect = lower value 1 | locus YPL256C, strain CLN2, stronger effect = lower value 1.04

COc1cc(CC(=O)O)ccc1O
inactive: locus YAL013W, strain DEP1, stronger effect = lower value 1 | [1] 1.07 | [8] 0.989 | locus YDR150W, strain NUM1, stronger effect = lower value 0.992 | [9] 0.982 | [2] 0.97 | [10] 0.986 | locus YMR307W, strain GAS1, stronger effect = lower value 1.01 | [4] 0.967 | [5] 0.977 | [6] 0.985 | [11] 0.987 | [7] 0.942 | [12] 0.995 | locus YPL241C, strain CIN2, stronger effect = lower value 0.991

COc1cc(C(O)CO)ccc1O (configuration not stated)
inactive: [1] 0.993 | [8] 0.985 | [9] 0.995 | [2] 0.988 | [10] 0.982 | locus YNL128W, strain TEP1, stronger effect = lower value 0.991 | [3] 1.04 | [4] 0.998 | [5] 1 | [6] 0.988 | [11] 0.992 | [7] 1.08 | [12] 0.968
